We go through 13 substances from the supplement of paper PMC8728848.

Assay in all cases: glycan array binding signal (z-score within array); higher = stronger binding
Common to all, as to conditions: glycan notation: IUPAC condensed, linker removed

The test system of experiment [1] is Fuc(a1-3)[Gal3S(b1-4)]Glc6S. In short, it runs like this:
(§1)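 Glycan array data were curated from 3228 arrays in the Consortium for Functional Glycomics database and kept only where the protein sequence was available. Glycan names were converted to IUPAC-condensed notation, and columns mapping to the same glycan were averaged. The binding signal is a within-array Z-score, averaged across arrays of the same protein sequence at different concentrations or buffers and across linkers. Negative Z-scores can be read as non-binding.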

The subject of experiment [2] is Fuc(a1-3)[Gal(b1-4)]GlcNAc6S. In short, it runs like this: as §1
The subject of another experiment is Gal(a1-2)Gal. In short, it runs like this:
as §1

Experiment [3] concerns Fuc(a1-3)[Gal(b1-4)]GlcNAc(b1-3)Gal(b1-4)[Fuc(a1-3)]GlcNAc(b1-3)Gal(b1-4)[Fuc(a1-3)]GlcNAc. The essentials: as §1
Experiment [4] has as its system Fuc(a1-3)[Gal(b1-4)]GlcNAc(b1-3)Gal(b1-3)[Fuc(a1-4)]GlcNAc. In short, it runs like this: as §1
Experiment [5] deals with Fuc(a1-3)[Neu5Ac(a2-3)]Gal(b1-4)GlcNAc(b1-3)GalNAc. The essentials:
as §1

In another experiment the test system is Gal(a1-3)Gal(b1-3)GlcNAc. In short, it runs like this: as §1
Experiment [6] deals with Fuc(a1-3)[Gal(b1-4)]GlcNAc(b1-4)Gal(b1-4)[Fuc(a1-3)]GlcNAc. The essentials: as §1
A further experiment deals with Fuc(a1-4)GlcNAc. The essentials: as §1
Experiment [7] concerns Fuc(a1-3)[Gal(b1-4)]GlcNAc. In short, it runs like this: as §1
A further experiment has as its system Fuc(b1-3)GlcNAc. The essentials:
as §1

Experiment [8] relates to Gal(a1-3)Gal(b1-3)[Fuc(a1-4)]GlcNAc(b1-2)Man(a1-3)[Gal(a1-3)Gal(b1-3)[Fuc(a1-4)]GlcNAc(b1-2)Man(a1-6)]Man(b1-4)GlcNAc(b1-4)GlcNAc. In short, it runs like this:
as §1

Experiment [9] has as its system Fuc(a1-3)[Gal(b1-4)]GlcNAc(b1-6)[Gal(b1-3)GlcNAc(b1-3)]Gal(b1-4)Glc. In short, it runs like this: as §1
Experiment [10] relates to Fuc(a1-3)[Gal(b1-4)]GlcNAc(b1-6)GalNAc. The essentials:
as §1

The test system of experiment [11] is Gal(a1-3)Gal(b1-4)GlcNAc(b1-2)Man(a1-3)[Gal(a1-3)Gal(b1-4)GlcNAc(b1-2)Man(a1-6)]Man(b1-4)GlcNAc(b1-4)GlcNAc. In short, it runs like this:
as §1

Experiment [12] concerns Gal(a1-3)Gal(b1-3)GlcNAc(b1-2)Man(a1-3)[Gal(a1-3)Gal(b1-3)GlcNAc(b1-2)Man(a1-6)]Man(b1-4)GlcNAc(b1-4)GlcNAc. In short, it runs like this:
as §1

In experiment [13] the test system is Gal(a1-3)Gal(b1-3)GlcNAc(b1-3)GalNAc. The essentials: as §1
Experiment [14] concerns Fuc(a1-3)[Gal(b1-4)]GlcNAc(b1-4)Gal(b1-4)[Fuc(a1-3)]GlcNAc(b1-4)Gal(b1-4)[Fuc(a1-3)]GlcNAc. In short, it runs like this: as §1
A further experiment deals with Gal(a1-3)Gal(b1-3)Glc. In short, it runs like this:
as §1

Experiment [15] relates to Fuc(a1-3)[Gal(b1-4)]GlcNAc(b1-3)Gal(b1-4)[Fuc(a1-3)]GlcNAc. In short, it runs like this: as §1

This is one part of a sample in which the strongest signals are shown more often than they occur.

Chain of PILRb (Mus musculus), Q2YSF2 (Q2YSF2 entry or part of it): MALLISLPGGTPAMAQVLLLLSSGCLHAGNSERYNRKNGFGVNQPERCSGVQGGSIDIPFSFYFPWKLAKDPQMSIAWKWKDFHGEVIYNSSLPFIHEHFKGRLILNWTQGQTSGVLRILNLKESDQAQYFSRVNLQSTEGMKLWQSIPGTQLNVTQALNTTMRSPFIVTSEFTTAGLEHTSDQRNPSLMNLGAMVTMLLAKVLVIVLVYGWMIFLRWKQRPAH
Chain of Aggrecan (Rattus norvegicus), NP_071526 (chain, as listed by the source): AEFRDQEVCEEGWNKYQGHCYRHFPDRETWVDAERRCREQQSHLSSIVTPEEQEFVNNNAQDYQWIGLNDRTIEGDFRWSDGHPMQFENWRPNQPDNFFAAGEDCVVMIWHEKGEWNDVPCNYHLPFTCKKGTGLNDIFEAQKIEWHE
Chain of C3b (Homo sapiens), P01024 (P01024 23-667): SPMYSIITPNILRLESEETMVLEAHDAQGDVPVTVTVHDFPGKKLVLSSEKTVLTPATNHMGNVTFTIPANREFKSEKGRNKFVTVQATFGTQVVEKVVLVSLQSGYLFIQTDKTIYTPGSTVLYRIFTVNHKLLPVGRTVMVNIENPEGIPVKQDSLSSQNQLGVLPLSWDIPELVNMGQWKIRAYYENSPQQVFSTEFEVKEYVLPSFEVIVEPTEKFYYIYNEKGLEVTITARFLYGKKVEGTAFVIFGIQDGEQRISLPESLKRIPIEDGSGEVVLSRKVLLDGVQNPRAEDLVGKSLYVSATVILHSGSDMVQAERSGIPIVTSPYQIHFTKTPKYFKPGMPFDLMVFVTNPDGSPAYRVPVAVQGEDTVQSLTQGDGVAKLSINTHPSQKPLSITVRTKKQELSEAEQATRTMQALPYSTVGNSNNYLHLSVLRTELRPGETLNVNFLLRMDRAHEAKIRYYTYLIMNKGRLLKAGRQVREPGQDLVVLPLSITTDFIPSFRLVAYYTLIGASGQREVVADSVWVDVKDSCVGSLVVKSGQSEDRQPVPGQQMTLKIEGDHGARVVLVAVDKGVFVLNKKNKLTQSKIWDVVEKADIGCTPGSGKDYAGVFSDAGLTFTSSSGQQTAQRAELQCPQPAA
Chain of Avaren (Actinomycete K97) (chain, as listed by the source): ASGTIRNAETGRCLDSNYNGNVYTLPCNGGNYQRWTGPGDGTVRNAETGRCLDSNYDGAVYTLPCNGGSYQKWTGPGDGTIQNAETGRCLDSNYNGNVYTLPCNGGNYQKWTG
Chain of SRLC (Mus musculus), Q8VIF6 (Q8VIF6 other isoform, or with tags, fused parts or gaps): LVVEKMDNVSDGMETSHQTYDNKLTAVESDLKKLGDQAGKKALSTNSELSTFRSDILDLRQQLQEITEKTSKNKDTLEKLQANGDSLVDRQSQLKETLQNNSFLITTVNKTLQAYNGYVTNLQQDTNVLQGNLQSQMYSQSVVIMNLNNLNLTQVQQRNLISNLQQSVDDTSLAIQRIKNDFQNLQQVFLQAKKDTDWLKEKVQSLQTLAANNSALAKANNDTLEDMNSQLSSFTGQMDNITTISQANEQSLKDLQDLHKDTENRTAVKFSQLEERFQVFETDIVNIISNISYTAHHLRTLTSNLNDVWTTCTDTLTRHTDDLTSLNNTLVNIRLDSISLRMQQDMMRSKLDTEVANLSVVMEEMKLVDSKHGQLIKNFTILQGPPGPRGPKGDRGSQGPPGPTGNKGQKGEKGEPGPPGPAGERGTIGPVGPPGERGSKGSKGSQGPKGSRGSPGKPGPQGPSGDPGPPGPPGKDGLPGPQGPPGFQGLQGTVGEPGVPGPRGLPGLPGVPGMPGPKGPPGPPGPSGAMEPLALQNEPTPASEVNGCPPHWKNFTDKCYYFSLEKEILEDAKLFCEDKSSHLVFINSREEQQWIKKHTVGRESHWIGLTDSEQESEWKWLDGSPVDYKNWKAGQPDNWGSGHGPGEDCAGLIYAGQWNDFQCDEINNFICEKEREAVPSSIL
Chain of Regenerating Gene IV (Homo sapiens), Q9BYZ8 (Q9BYZ8 whole entry, looked up): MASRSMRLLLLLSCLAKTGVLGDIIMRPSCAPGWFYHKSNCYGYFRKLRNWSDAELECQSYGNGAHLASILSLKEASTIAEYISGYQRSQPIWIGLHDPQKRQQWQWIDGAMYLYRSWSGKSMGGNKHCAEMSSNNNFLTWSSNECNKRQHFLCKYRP
Chain of CHI3L1 (Homo sapiens), P36222 (P36222 whole entry): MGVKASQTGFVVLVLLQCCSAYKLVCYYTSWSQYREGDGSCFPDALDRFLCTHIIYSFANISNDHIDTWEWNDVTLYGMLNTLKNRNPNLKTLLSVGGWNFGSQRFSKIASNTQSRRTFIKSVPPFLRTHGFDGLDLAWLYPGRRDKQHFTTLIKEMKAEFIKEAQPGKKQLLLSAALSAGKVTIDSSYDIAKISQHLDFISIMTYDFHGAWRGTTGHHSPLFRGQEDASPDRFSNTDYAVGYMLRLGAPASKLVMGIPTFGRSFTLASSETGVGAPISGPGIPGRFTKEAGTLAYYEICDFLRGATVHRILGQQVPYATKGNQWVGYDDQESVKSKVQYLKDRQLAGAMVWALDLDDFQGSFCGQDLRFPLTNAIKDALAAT
Chain of CHT (Homo sapiens) (chain, as listed by the source): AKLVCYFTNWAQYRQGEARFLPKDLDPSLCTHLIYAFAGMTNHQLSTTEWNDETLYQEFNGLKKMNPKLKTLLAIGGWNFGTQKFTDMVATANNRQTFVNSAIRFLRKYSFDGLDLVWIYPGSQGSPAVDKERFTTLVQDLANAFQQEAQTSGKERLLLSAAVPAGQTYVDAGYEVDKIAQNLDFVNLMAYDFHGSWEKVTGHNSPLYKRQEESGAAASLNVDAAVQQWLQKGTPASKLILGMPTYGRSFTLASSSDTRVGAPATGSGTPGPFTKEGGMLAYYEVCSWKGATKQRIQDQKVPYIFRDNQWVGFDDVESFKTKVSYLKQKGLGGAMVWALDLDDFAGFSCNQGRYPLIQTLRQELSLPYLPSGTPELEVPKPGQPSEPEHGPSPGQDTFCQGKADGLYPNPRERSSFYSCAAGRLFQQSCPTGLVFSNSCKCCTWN
Chain of Neurocan (Homo sapiens), O14594 (O14594 other isoform, or with tags, fused parts or gaps): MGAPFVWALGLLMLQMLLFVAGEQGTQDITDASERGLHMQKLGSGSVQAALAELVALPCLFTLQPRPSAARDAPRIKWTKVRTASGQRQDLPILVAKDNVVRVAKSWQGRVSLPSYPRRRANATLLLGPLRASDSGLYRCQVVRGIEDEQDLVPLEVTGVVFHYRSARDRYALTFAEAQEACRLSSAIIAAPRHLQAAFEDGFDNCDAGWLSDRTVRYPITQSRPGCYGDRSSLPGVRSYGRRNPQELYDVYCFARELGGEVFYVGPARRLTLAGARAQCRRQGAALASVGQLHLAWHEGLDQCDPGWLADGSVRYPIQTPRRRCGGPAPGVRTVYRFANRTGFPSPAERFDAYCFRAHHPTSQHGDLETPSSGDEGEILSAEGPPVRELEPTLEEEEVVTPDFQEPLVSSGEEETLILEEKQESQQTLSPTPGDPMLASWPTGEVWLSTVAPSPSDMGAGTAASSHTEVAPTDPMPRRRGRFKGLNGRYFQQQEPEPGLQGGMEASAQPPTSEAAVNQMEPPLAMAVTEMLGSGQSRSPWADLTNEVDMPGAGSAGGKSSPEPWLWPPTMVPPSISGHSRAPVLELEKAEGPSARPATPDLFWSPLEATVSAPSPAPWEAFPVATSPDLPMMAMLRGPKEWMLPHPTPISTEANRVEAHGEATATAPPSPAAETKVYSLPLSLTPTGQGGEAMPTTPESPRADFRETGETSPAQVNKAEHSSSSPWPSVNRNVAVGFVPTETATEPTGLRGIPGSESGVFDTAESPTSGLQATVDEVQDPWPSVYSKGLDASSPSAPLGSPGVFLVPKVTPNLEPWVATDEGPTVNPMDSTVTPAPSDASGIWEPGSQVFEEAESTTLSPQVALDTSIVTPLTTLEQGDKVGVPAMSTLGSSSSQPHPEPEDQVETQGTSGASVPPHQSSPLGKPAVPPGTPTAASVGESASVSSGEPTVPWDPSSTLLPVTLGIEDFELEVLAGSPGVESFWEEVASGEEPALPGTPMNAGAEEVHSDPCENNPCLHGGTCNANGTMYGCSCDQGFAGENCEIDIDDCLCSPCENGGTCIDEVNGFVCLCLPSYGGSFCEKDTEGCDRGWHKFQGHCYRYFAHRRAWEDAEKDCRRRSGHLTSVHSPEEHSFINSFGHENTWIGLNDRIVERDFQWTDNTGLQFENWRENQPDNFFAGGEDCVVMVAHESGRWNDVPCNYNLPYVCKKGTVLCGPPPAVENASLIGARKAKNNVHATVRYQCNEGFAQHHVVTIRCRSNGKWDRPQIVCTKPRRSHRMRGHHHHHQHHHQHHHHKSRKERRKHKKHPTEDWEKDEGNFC
Chain of wLAT-1A (Homo sapiens), Q01650 (Q01650 whole entry): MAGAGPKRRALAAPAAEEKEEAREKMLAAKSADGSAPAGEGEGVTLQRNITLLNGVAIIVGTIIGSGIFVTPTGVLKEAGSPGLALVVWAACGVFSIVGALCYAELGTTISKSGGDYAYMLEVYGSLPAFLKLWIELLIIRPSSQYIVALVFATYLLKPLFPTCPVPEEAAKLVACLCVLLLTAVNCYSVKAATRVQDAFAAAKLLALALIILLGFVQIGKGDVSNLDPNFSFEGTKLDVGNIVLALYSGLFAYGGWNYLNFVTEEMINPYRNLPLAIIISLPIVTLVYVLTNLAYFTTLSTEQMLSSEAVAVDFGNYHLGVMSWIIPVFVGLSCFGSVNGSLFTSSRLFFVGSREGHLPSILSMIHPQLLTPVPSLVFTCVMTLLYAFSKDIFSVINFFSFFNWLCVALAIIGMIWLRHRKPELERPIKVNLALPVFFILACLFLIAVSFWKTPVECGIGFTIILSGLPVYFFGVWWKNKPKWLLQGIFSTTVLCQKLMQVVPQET

Turning to wLAT-1A (Homo sapiens), Q01650, the “glycan array binding signal (z-score)” value in experiment [1] is 3.91.
With “Regenerating Gene IV (Homo sapiens), Q9BYZ8”, the “glycan array binding signal (z-score)” value in experiment [2] was -0.14; with Gal(a1-2)Gal it was 6.89.
With HARE (Homo sapiens), Q8WWQ8, the “glycan array binding signal (z-score)” value in [3] was found to be 0.285.
For the substance CHI3L1 (Homo sapiens), P36222, the entries for the “glycan array binding signal (z-score)” value (in experiment [4]; with Gal(a1-2)Gal) were -0.081 and -0.025, respectively.
Consider Aggrecan (Rattus norvegicus), NP_071526, for which the “glycan array binding signal (z-score)” value was 0.658 in experiment [5], -0.066 in the experiment on Gal(a1-2)Gal and -0.05 in the experiment on Gal(a1-3)Gal(b1-3)GlcNAc.
C3b (Homo sapiens), P01024: the “glycan array binding signal (z-score)” value was -0.595 in experiment [6], 3.19 in the experiment on Fuc(a1-4)GlcNAc and 1.35 in the experiment on Gal(a1-3)Gal(b1-3)GlcNAc.
Regarding CHT (Homo sapiens), the “glycan array binding signal (z-score)” value was -0.176 in experiment [7] (mutation: D138V, E140I) and -0.132 in the experiment on Fuc(b1-3)GlcNAc (mutation: D138V, E140I).
Take MpAFP RI GFP (Marinomonas primoryensis): the “glycan array binding signal (z-score)” value in [8] is 2.56.
With Neurocan (Homo sapiens), O14594, the “glycan array binding signal (z-score)” value in [9] is 2.26; in the experiment on Fuc(b1-3)GlcNAc, -0.101.
Consider Avaren (Actinomycete K97), for which the entries for the “glycan array binding signal (z-score)” value in experiment [10], in [2] and in experiment [11] were -0.094, -0.109 and -0.106, respectively.
In the case of PILRb (Mus musculus), Q2YSF2, the “glycan array binding signal (z-score)” value was -0.626 in experiment [1], 6.25 in experiment [12] and -0.312 in [13].
On to SRLC (Mus musculus), Q8VIF6, for which the “glycan array binding signal (z-score)” value in experiment [4] was 4.31; in experiment [14], 7.13; in experiment [6] it was 4.46; in experiment [7], 6.98; in the experiment on Gal(a1-3)Gal(b1-3)Glc it was -0.234.
Take Siglec-8 (Homo sapiens), Q9NYZ4: the “glycan array binding signal (z-score)” value in experiment [15] is -0.046; in experiment [10], -0.063; in experiment [2] (mutation: R125K) it was 5.35; in [7] (mutation: R125K), -0.361; with Fuc(a1-4)GlcNAc (mutation: R125K) it was 2.97.
